GPR151 activ = activators of human GPR151; Q8TDV0; PathHunter beta-arrestin GPR151 cells, luminescence; activation, % at 11.2 µM; 650,000 tested, 1% active; AID 1508602; in the data active = activation above about 4.9%
TEAD-YAP inh = TEAD-YAP interaction inhibition. HEK-TIYL cells, TEAD-Gal4/YAP UAS-luciferase luminescence. inhibition, % at 9.12 µM. 640,000 tested, 1.4% active. AID 1259422; in the data active = inhibition above about 32%
MITF primary = human MITF inhibition, primary screen | AlphaScreen MITF homodimerization, bead proximity signal | inhibition, % at 2.6 µM | 650,000 tested, 0.91% active | AID 1259374 | O75030; in the data active = inhibition above about 50%
FBW7 activator = human FBW7 E3 ligase activation, primary screen; Q969H0; AlphaScreen FBW7–phospho-cyclin E peptide binding, activator screen; normalized activity (activation), % at 26.1 µM; 650,000 tested, 0.13% active; AID 1259310; in the data active = normalized activity above about 1.9%;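 also: purified mutant Fbw7 with reduced substrate affinity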
Target sequence (Q969H0 whole entry, looked up): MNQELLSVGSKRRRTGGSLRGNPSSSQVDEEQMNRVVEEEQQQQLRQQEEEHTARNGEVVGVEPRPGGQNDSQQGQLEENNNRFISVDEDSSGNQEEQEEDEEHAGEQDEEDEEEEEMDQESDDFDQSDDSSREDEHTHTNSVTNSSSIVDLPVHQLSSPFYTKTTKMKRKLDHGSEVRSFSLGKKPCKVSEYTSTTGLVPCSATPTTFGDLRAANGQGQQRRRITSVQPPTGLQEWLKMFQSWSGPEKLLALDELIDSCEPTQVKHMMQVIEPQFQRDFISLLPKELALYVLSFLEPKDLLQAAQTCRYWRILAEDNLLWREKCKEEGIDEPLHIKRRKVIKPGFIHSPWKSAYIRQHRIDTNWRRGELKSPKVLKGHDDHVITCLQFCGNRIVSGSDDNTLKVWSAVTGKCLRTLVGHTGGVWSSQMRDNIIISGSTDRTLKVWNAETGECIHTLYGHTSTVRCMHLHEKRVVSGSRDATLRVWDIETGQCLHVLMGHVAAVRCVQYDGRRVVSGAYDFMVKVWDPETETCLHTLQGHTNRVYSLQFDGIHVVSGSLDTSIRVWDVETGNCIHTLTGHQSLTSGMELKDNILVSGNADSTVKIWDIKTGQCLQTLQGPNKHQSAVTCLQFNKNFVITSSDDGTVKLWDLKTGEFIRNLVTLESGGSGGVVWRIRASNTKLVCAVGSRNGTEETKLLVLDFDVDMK
Hits are given with their value; . = inactive. Rows were chosen to be rich in hits. Some 3.5% of all compounds tested hit in one or more screens of this group.

SMILES	GPR151 activ	TEAD-YAP inh	MITF primary	FBW7 activator
O=C(NC1CC1)c1cc2nc(-c3ccco3)cc(C(F)(F)Cl)n2n1	.	.	.	.
c1ccc2[nH]c(CNc3nc(Nc4ccc(-n5ccnc5)cc4)nc4c3ncn4C3CCCCC3)nc2c1	.	.	.	.
COc1cc([N+](=O)[O-])c(Cl)cc1-c1ccc(/C=c2\sc3nc4ccccc4n3c2=O)o1	.	.	.	.
O=C1NC(=S)N/C1=C/c1ccc(-c2ccc3c(c2)C(=O)OC3)o1	.	.	.	2.5
COc1ccc(C(C)=O)cc1CSc1nc(NCc2ccc3c(c2)OCO3)c2ccccc2n1	.	.	.	.
COc1ccccc1-c1cc(C(=O)Nc2cc(C)nn2-c2ccccc2)no1	.	33.7	.	.
O=C(NNc1ccc([N+](=O)[O-])cc1)c1ccccc1Br	.	.	.	.
Cc1ccccc1NC(=O)Cn1c(C)cc(=O)c2ccccc21	.	38.8	.	.
COc1ccccc1NC(=O)Cn1cnc2sc(C(=O)NC3CCCC(C)C3C)c(C)c2c1=O (stereo not given)	.	.	.	2.0
N#CCSc1nc2cc(C(=O)N3CCCC3)ccc2c(=O)n1-c1ccccc1	.	.	.	.
Cc1cc(C(F)(F)F)nc(SCc2ccc(C(=O)NNC(=O)c3ccccc3C)o2)n1	.	38	.	.
O=C(Oc1cccnc1)c1ccco1	.	.	.	.
CC[C@@H]1NC(=O)[C@@H]2C[C@H](NC(=O)c3cccnc3Oc3ccc(Cl)cc3)CN2C1=O	.	.	.	.
Cc1ccc2c(c1)C(C)(c1ccccc1)CC(C)(C)N2C(=O)CN1CCOCC1 (stereo not given)	.	.	.	.
Cc1ccccc1N1C(=O)NC(=O)/C(=C\c2ccc(O)c(O)c2)C1=O	.	.	.	.
O=S(=O)(c1ccc(Cl)s1)N1CCCCCC1	.	.	.	.
O=C(Nc1ccnn1C1CCN(Cc2cccc(Cl)c2)CC1)c1ccc2c(c1)OCO2	.	.	.	.
COc1ccc(/C=c2\sc3nnc(-c4ccc(OC)c(OC)c4)n3c2=O)cc1OC	.	.	.	.
CC1(C)CC(=O)C2=C(C1)Nc1ccccc1N1C(=O)c3ccccc3C21 (stereo not given)	.	.	.	.
COc1ccccc1-n1cc(CN2CCN3C(=O)[C@H](CO)NC(=O)[C@H]3C2)cn1	.	.	.	.
CC1(C)CC(=O)N(CC(=O)NCc2ccc(F)cc2)c2ccccc2S1	.	.	.	.
Cc1ccc(CNC(=O)C2CCN(Cc3ccc(F)cc3)CC2)cc1	.	.	.	.
CCOC(=O)c1ccc(NC(=O)COc2ccc3c(c2)C(=O)CC3)cc1	.	.	.	.
CCOc1ccc(S(=O)(=O)NCCC(OCC)OCC)c2cccnc12	.	.	.	.
CC(C)(C)C(=O)N1CCCC(c2nc3c(nnn3Cc3ccccc3)c(=O)[nH]2)C1 (stereo not given)	.	.	.	.
SMILES	GPR151 activ	TEAD-YAP inh	MITF primary	FBW7 activator
CCCC(=O)NC(c1ccc2c(c1)OCO2)c1cc([N+](=O)[O-])c2cccnc2c1O (stereo not given)	.	.	.	.
CN=c1scc(-c2ccc(C)c(C)c2)n1/N=C/c1ccc(O)c(O)c1O	.	70.1	.	.
COCCn1c(=N)c(C(N)=S)cc2c(=O)n3cccc(C)c3nc21	.	.	.	.
CC1CCCC(C)N1CCCNC(=O)c1nc(-c2cccnc2)no1 (stereo not given)	.	.	.	.
CCCCc1ccc(C(=O)Nc2cnc3ccccc3c2)cc1	.	39.6	.	.
CCCCC(=O)NC(c1cccc([N+](=O)[O-])c1)c1ccc2cccnc2c1O (stereo not given)	.	88	55	.
O=C(Nc1ccc(Oc2ccc([N+](=O)[O-])c3cnccc23)cc1)c1ccco1	.	39	.	.
CN(Cc1ccccc1)S(=O)(=O)c1ccc(NC(=O)c2ccc(Br)o2)cc1	.	.	.	.
COC(=O)c1c(NC(=O)/C=C/C(=O)O)sc(Cc2ccccc2)c1C	.	36	.	.
CC(=O)Nc1ccc(S(=O)(=O)N(C)Cc2ccccc2)cc1	.	.	.	.
COc1ccc(C(=O)Nc2cc(Nc3ccccc3C(N)=O)ccn2)cc1	.	36.7	.	.
CCCCOC(=O)c1ccc(NC(=O)CCCC)cc1	.	.	.	.
COc1ccc2cc3c(N)nn(C(=O)c4ccco4)c3nc2c1	.	59	.	.
CCCn1c2ccccc2c2nc3cc(OC)c(OC)cc3nc21	.	.	.	3.7
COCCOC(=O)C1=C(N)OC2=C(C(=O)CC(C)(C)C2)C1c1ccc(Cl)cc1 (stereo not given)	.	.	.	.
COc1ccc(C(=O)Nc2cc3nn(-c4ccc(C)cc4)nc3cc2C)cc1Cl	.	.	.	.
O=C(CCl)NCc1c(Cl)cccc1-n1cccc1	.	35.2	.	.
O=C(NC1CCCC1)c1cccc(NC2=NC3CS(=O)(=O)CC3S2)c1 (stereo not given)	.	.	.	.
O=C(N/N=C/c1ccc(O)c(O)c1O)c1ccccc1-n1cccc1	.	.	56	.
COCCN1C(=O)/C(=C\c2cccc(OC)c2OC)C(C(=O)OC)=C1C	.	.	.	.
CC(=O)Nc1nc2c(C)cc(N)cc2s1	.	.	.	30
Cc1cccc(N(C)c2ccnc3c(-c4cccc(C(N)=O)c4)cnn23)c1	.	34	.	.
N#Cc1cc(-c2ccnc(Nc3cccc(CN4CCCCC4)c3)n2)cc(N2CCOCC2)c1	.	86	.	.
CCOc1ccccc1N=C(N)N=C(N)N	.	.	.	.
CC(=O)Nc1ccc(C(=O)NCC(=O)OCc2ccc(C(=O)c3ccccc3)cc2)cc1	.	43.6	.	.
SMILES	GPR151 activ	TEAD-YAP inh	MITF primary	FBW7 activator
CCN=c1scc(-c2ccccc2)n1/N=C/c1ccccn1	.	55	.	.
CCc1ccc(/C=C2/NC(=O)N(CC(=O)Nc3cccc(C)c3)C2=O)cc1	.	.	.	.
CC(C)CCN(C(=O)CCl)c1c(N)n(Cc2ccccc2)c(=O)[nH]c1=O	.	68.1	.	.
O=C(Nn1c(C2CC2)nc2cc(Cl)ccc2c1=O)c1ccccc1	.	53.2	.	.
Cc1ccc(C)c(-c2nc3cc(N)ccc3o2)c1	.	37	.	.
COc1ccc(/C=C2\SC(=Nc3cccc4ccccc34)NC2=O)c(OC)c1	.	58.6	.	.
CC(C)C(=O)Nc1cccc(C(=O)Nc2nnc(CCc3ccccc3)s2)c1	.	47	.	.
COc1ccc(CCNc2nc(-c3ccc(C(=O)NC4CC4)cc3)nc3c2ncn3C2CCCCC2)cc1	.	51.2	.	.
Cc1cc(C(=O)NNC(=O)C(O)(c2ccccc2)c2ccccc2)cs1	.	.	.	1.9
CC(=O)Nc1ccc(Nc2nc(Nc3ccc(N4CCOCC4)cc3)nc3c2ncn3-c2ccsc2)cc1	.	38.0	.	.
Cc1c(=O)n(OCc2ccc([N+](=O)[O-])cc2)c2ccccc2[n+]1[O-]	.	.	.	.
COc1ccc(C2C(C#N)=C(N)Oc3cc(N)ccc32)c(OC)c1 (stereo not given)	.	.	.	.

Screens (PubChem)
